# Screening data deposited in PubChem BioAssay by National Center for Advancing Translational Sciences (NCATS).
# MCF10A rerep: induces DNA re-replication in MCF 10a normal breast cells | hit rate 2.9% among 350,000 | AID 624296 | Potency, µM (doses to about 46.1 µM), inactives show at the highest dose activity, positive = re-replication, usual class: activators | MCF 10A DNA re-replication, Hoechst nuclear intensity, 48 h; further: potency means the concentration at half of the fitted maximal effect; % of control where 0% means no effect; nearly all actives have a fitted effect of over 50% in size
# SW480 rerep: induces DNA re-replication in SW480 colon adenocarcinoma cells | Potency, µM (series often up to 46.1 µM), for inactives: top-dose re-replication activation, actives largely listed as activators | SW480 DNA re-replication, Hoechst DNA content imaging, 48 h | hit rate 1.8% among 340,000; further: potency means the concentration at half of the fitted maximal effect; % of control where 0% means no effect; nearly all actives have a fitted effect of over 55% in size
#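 SW480 cells exposed to compounds for 48 hr at 37 C, 5% CO2, then Hoechst-stained 40 min. Nuclear DNA content imaged by fluorescence scanning (405 nm excitation, 500-530 nm emission); re-replication scored as increased high-intensity nuclei.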
# ASM inhibitor: blocks human secretory acid sphingomyelinase. Potency, µM (titrated, usually from 57.5 µM), without a hit: top-dose activity change, negative = inhibition, most hits filed as inhibitors. hit rate 0.006% among 340,000. placental ASM, HMU-PC fluorogenic substrate, 60 min. P17405; further: potency means the concentration at half of the fitted maximal effect
# Target sequence (P17405 47-631 limits assumed): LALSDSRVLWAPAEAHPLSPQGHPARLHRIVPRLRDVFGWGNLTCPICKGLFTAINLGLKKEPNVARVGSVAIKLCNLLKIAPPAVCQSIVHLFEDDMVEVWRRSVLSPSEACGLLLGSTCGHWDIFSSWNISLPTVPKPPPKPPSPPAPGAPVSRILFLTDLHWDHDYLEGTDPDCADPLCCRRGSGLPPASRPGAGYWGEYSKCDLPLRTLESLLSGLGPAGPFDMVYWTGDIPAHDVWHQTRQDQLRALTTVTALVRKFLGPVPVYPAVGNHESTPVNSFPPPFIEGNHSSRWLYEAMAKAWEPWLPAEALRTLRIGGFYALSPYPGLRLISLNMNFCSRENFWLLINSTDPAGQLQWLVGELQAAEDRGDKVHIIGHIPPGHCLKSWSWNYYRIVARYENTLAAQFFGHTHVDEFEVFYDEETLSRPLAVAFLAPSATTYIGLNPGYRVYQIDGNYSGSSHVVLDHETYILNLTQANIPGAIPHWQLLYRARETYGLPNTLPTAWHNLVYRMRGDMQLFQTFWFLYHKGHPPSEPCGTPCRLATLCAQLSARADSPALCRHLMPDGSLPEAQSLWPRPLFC
#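 Fluorogenic HMU-PC substrate (9 uM final) is turned over by placental ASM in 60 min at 37 C after a 10 min compound preincubation. Reaction ended by alkaline stop (pH 10), with fluorescence read at 386/447 nm.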
# KB-3-1 tox: kills parental KB-3-1 adenocarcinoma cells | Potency, µM (top dose mostly 46.1 µM), actives largely listed as cytotoxic | KB-3-1 viability, CellTiter-Glo ATP luminescence, 72 h | hit rate 1.4% among 400,000; further: potency means the concentration at half of the fitted maximal effect; on the % scale 0 is the no-effect control and ±100 the full control effect; nearly all actives have a fitted effect of over 60% in size
#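 KB-3-1 parental drug-naive adenocarcinoma cells in DMEM/10% FBS, incubated 72 h at 37 C with pin-transferred compounds across a concentration series. Viability by CellTiter-Glo luminescence; concentration-response curves fitted after normalization.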
# KB-V1 MDR tox: kills drug-selected multidrug resistant KB-V1 cells; AID 1347076; hit rate 3.4% among 400,000; Potency, µM (doses to about 46.1 µM), most hits filed as cytotoxic; KB-V1 MDR cells viability, CellTiter-Glo, 72 h; further: potency means the concentration at half of the fitted maximal effect; on the % scale 0 is the no-effect control and ±100 the full control effect; nearly all actives have a fitted effect of over 60% in size
#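 Compound-treated KB-V1 multidrug-resistant cells, 72 h, 37 degrees C; viability by CellTiter-Glo. Fitted qHTS curves give the values.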
# Giardia killer: kills Giardia lamblia | Giardia lamblia trophozoite viability | hit rate 0.15% among 340,000 | activity change, % at 7.66 µM, hits read low | AID 540267; in the data active means activity change below about -80%; inconclusive means between about -30% and that limit;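 further: parasites exposed to compound for two days anaerobically before the ATP read; on the % scale 0 is the no-effect control and ±100 the full control effect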
#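 Anaerobic 48 hrs incubation at 37 deg C of 100 trophozoites/well with test compounds; ATPLite 1-Step luminescence, 15-30 min RT, reports cellular ATP as viability.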
# Numbers without * were called inactive; i = inactive; ? = inconclusive; . = no result given; ! = a repeat was not active; [ ] = remark or other dose. Hits are enriched below; roughly 6.9% of the tested compounds scored in any of these assays. Unless noted, the call rests on the fitted dose curve; in most records, active means well fitted curve in the direction sought with a large enough effect; inconclusive means small, poorly fitted or top-dose-only effect, or another doubt; inactive means no such curve, though single readings can be large; an effect the other way counts as inactive or inconclusive.
SMILES,MCF10A rerep,SW480 rerep,ASM inhibitor,KB-3-1 tox,KB-V1 MDR tox,Giardia killer
COc1cc2c(c(OC)c1OC)-c1ccc(NC(=O)c3ccccc3)c(=O)cc1[C@@H](NC(C)=O)CC2,-40%,2%,0%[11.5 µM],i,i,11
CN(C)c1ccc(C(=C2c3ccccc3-c3ccccc32)c2ccc(N(C)C)cc2)cc1,.,.,.,i,i,.
CC(C)(c1ccccc1)c1ccc(OCCCNCCO)cc1,?,-14%,-1%,?,?,8
Cc1ccc(OCC(=O)Nc2ccc3c(c2)nc(CCNC(=O)c2ccco2)n3C)cc1,.,.,.,i,i,.
CC(=O)N1CC(C)Sc2ccc(S(=O)(=O)NCCc3ccc(C)cc3)cc21 (configuration not stated),?,-29%,-2%,i,i,-6
CCOc1ccc(S(=O)(=O)N2CCN(C(=O)c3ccc(C)c(S(=O)(=O)N4CCOCC4)c3)CC2)cc1,9%,3%,1%,?,21µM*,2
Cc1cc(=O)[nH]c(SCc2ccccc2)n1,0%,9%,1%,i,i,19
O=S(=O)(c1ccc(Br)cc1)c1cnc2ccccc2n1,?,18µM*,-2%,i,i,9
CCOC(=O)C1=C(N)n2c(s/c(=C\c3cccnc3)c2=O)=C(C#N)C1c1cccnc1 (configuration not stated),7%,1%,-2%,i,i,-1
COc1ccc(/C=N/Nc2cc(C)nc3c(C)cccc23)cc1,18µM*,26µM*,119%,?,i,?
COc1ccc(-c2[nH]ncc2-c2ccc(Cl)cc2)c(O)c1,?,15%,-18%,i,i,3
Cc1cccc(NC(=O)CN2C(=O)N/C(=C\c3ccc(-c4cccc(C(=O)O)c4)o3)C2=O)c1,16µM*,18µM*,336%,i,i,8
Cn1c(=O)c2c(nc(CN3CCc4ccccc4C3)n2Cc2ccc(Cl)cc2)n(C)c1=O,?,3%,-1%,i,i,12
COc1ccc(O)c(/C=N/NC(=S)Nc2cccc(S(=O)(=O)N(C)C)c2)c1,15µM*,?,9%,i,4.1µM*,-3
Nc1cnn(C2OC(CO)C(O)C2O)c(=O)n1 (configuration not stated),1%,-5%,-2%,2.3µM*,4.1µM*,-3
CCOc1ccc2nc(NCCNC(=S)NCCCN(C)C)c(C#N)cc2c1,12µM*,16µM*,347%,i,i,-8
CC1(C)Cc2c(sc(/N=C/N3CCCCCC3)c2C#N)C(C)(C)N1,16µM*,0%,0%,?,i,13
COc1ccc(Cl)cc1Nc1nc2ccc(C)cc2n2cnnc12,8.2µM*,-10%,42%,i,i,-12
Cc1cc(NC(=O)c2noc3c2CCCC3)nn1Cc1ccc(Cl)cc1,-6%,17%,-11%,?,18µM*,14
CCC(CC)C1C(C#N)=C(N)Oc2n[nH]c(-c3ccccc3)c21 (configuration not stated),4%,11%,-2%,i,i,-9
CCOC(=O)c1cccc(NC(=O)C2(S(=O)(=O)c3ccc(C)cc3)CC2)c1,0%,-8%,0%,i,18µM*!,0
Cc1ccc(N=Nc2c(N)nn(-c3ccccc3)c2N)cc1,15µM*,13µM*,?,?,6.5µM*,22
NC(=O)C1CCN(C2=C(Cl)C(=O)c3ccccc3C2=O)CC1,13µM*,?,-9%,?,?,-17
Cc1cccc(NC(=O)CNC(=O)CN2C(=O)NC(C)(CCC(C)C)C2=O)c1C (configuration not stated),-7%,-84%,1%,i,i,15
CCC(C(=O)N(C)Cc1ccccc1)n1nc(C)c2sc3ccccc3c2c1=O (configuration not stated),.,.,.,i,i,.
CCc1c(C(=O)NCCc2ccc(OC)c(OC)c2)[nH]c(C)c1C(C)=O,19%,-1%,0%,i,15µM*,7
O=C(CN1CCN(S(=O)(=O)N2CCCCC2)CC1)Nc1ccc(Cl)c(Cl)c1,?,-6%,-8%,?,13µM*,7
